These results are taken from PubChem BioAssay (EPA / NIEHS).

One may read the AC50 as the concentration at which the activity in the assay is half-maximal.

SMILES strings stand for the structures. Inconclusive results are not listed. The source made the active and inactive calls. The calls were made as follows: active = hit-call score of the fitted dose curve at least 0.9, where 1 is the maximum; inconclusive = response in the unintended direction; inactive = score below 0.9.

Chain of Ratio of Nucleoli Translocation and Cytoplasm, AR (gene 367) (P10275 whole entry, looked up, the tested form may be a part): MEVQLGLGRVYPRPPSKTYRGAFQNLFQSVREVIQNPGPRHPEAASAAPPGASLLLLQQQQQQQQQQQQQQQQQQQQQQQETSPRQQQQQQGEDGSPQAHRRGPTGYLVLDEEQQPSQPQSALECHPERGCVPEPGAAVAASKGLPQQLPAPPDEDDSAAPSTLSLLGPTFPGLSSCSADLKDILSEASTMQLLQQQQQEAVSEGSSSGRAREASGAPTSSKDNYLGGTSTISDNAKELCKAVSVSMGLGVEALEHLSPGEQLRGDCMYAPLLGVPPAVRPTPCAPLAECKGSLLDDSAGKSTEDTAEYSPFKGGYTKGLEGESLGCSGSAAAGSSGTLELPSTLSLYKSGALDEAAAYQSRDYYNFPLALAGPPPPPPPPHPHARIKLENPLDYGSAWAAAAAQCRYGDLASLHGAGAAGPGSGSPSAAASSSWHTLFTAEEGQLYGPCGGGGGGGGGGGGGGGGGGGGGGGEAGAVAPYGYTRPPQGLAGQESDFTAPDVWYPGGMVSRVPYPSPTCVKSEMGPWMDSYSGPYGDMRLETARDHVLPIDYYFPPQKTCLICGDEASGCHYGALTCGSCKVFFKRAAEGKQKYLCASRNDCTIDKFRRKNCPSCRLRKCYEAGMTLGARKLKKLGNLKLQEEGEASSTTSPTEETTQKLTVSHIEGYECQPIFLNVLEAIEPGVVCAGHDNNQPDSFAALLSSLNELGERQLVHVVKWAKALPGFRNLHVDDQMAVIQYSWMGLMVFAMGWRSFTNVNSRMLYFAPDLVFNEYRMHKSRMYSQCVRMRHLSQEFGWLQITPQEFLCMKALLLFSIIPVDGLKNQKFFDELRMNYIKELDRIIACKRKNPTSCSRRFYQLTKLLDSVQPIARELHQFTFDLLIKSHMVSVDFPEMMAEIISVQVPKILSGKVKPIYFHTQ

For the experiment, the target named is Ratio of Nucleoli Translocation and Cytoplasm, AR (gene 367) (UniProt P10275). The experiment in a line: UPITT_HCI_U2OS_AR_TIF2_Nucleoli_Cytoplasm_Ratio_Agonist: University of Pittsburgh U2OS Androgen Receptor-Transcriptional Intermediary Factor 2 (AR-TIF2) Agonism High Content Imaging Assay for Ratio of Nucleoli Translocation and Cytoplasm (AID 2284000).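 Also: hits raise the red nucleolar to cytoplasm ratio above vehicle.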 An excerpt:
UPITT_AR_TIF2_PPIB is a cell-based, high-content imaging assay that uses U2OS, a human osteosarcoma cell line, expressing a human androgen receptor fused to red fluorescent protein and the coactivator TIF2 fused to green fluorescent protein. UPITT_HCI_U2OS_AR_TIF2_Nucleoli_Cytoplasm_Ratio_Agonist is one of four assay components measured from the UPITT_AR_TIF2_PPIB assay. It is designed to make measurements of the ratio of red fluorescence localized in the nucleolar region of the cell nucleus to red fluorescence localized in the cytoplasm as detected with high-content fluorescent imaging.Data from the assay component UPITT_HCI_U2OS_AR_TIF2_Nucleoli_Cytoplasm_Ratio_Agonist was analyzed into 1 assay endpoint. This assay endpoint, UPITT_HCI_U2OS_AR_TIF2_Nucleoli_Cytoplasm_Ratio_Agonist, was analyzed in the positive analysis fitting direction relative to DMSO as the baseline of activity. Using a type of binding reporter, measures of receptor for gain-of-signal activity can be used to understand the binding at the pathway-level as it relates to the gene AR.
Daughter plates containing 2 uL of 10 mM compounds in DMSO were prepared and replicated from the 384-well Library of Pharmacologically Active Compounds (LOPAC) master plates using the Bravo outfitted with a 384-well transfer head. Aluminum adhesive plate seals were applied with an Abgene Seal-IT 100 (Rochester, NY) plate sealer, and the plates were stored at -20 C in a Matrical MatriMinistore (Spokane, WA) automated compound storage and retrieval system. For screening, LOPAC daughter plates were withdrawn from -20C storage, thawed to ambient temperature, centrifuged 1-2 min at 50 g, and the plate seals were removed before the transfer of 98 uL of serum-free tissue culture medium (SFM) into wells using the BioTek Microflo liquid handler (BioTek, Winooski, VT) to generate a 200 uM intermediate stock concentration of library compounds (2.0% DMSO). The diluted compounds were mixed by repeated aspiration and dispensation using a 384-well P30 dispensing head on the Evolution P3 (EP3) liquid handling platform (PerkinElmer, Waltham, MA) and then 5 uL of diluted compounds was transferred to the wells of assay plates. In the LOPAC screen, compounds were individually tested at a final concentration of 20 uM (0.2% DMSO). After the diluted compounds had been transferred from the daughter plates to the primary HCS assay plates, aluminum adhesive plate seals were applied and the diluted daughter plates were stored frozen at -20C. To confirm active compounds identified in the primary screen, we withdrew the LOPAC daughter plates containing the 200 uM intermediate concentration of library compounds (2.0% DMSO) from -20C storage, thawed them to ambient temperature, centrifuged them for 1-2 min at 50 g, and removed the plate seals. A work list was generated to direct the Multiprobe Janus liquid handling platform (PerkinElmer) to cherry pick 75 uL from the wells of the diluted daughter plates that were flagged active in the primary screen and to reformat these into a 384-well plate hit confirmation daughter plate. Five microliters of primary HCS active compounds was then transferred into triplicate wells of assay plates using a 384-well P30 dispensing head on the Evolution P3 (EP3) liquid handling platform (PerkinElmer). […] Daughter plates containing 2 uL of the serially diluted compounds in DMSO were prepared and replicated from the 384-well serial dilution master plates using the Bravo outfitted with a 384-well transfer head. Aluminum adhesive plate seals were applied and plates were stored at -20C. For testing in the bioassays, daughter plates were withdrawn from -20C storage, thawed to ambient temperature, centrifuged for 1-2 min at 50 g, and the plate seals were removed before the transfer of 38 uL of SFM into wells using the BioTek Microflo liquid handler (BioTek) to generate an intermediate stock concentration of library compounds ranging from 1.95 to 500 uM (5.0% DMSO). […]
In the case of `N#Cc1nn(-c2c(Cl)cc(C(F)(F)F)cc2Cl)c(N)c1S(=O)C(F)(F)F` (stereo not given), the outcome was inactive.
Take `Cc1cc(Cl)ccc1OCC(=O)O`: the outcome was inactive.
On to `CCCCNC(=O)n1c(NC(=O)OC)nc2ccccc21`, for which the result was inactive.
In the case of `CS/C(C)=N/OC(=O)N(C)SN(C)C(=O)O/N=C(\C)SC`, the AC50 was 84.1 µM (active).
For `N#CC(CCc1ccc(Cl)cc1)(Cn1cncn1)c1ccccc1` (stereo not given), the outcome was inactive.
Turning to `CCCC1COC(Cn2cncn2)(c2ccc(Cl)cc2Cl)O1` (stereo not given), the AC50 is 89.2 µM (active).
`CCOC(=O)CC(SP(=S)(OC)OC)C(=O)OCC` (stereo not given): the outcome was inactive.
On the same count and under the same terms, to `N#Cc1cc(Br)c(O)c(Br)c1` belongs “inactive”; to `CC(C)Oc1cc(-n2nc(C(C)(C)C)oc2=O)c(Cl)cc1Cl`, “inactive”.
In the case of `O=C(Nc1ccccc1)Nc1ccnc(Cl)c1`, the outcome was inactive.
